# BLM helicase inh: qHTS Assay for Inhibitors of Bloom's syndrome helicase (BLM); RecQ-like DNA helicase BLM (Homo sapiens), P54132; recombinant BLM DNA unwinding, fluorescence dequenching; Potency, µM (highest dose often 56.1 µM), inactives show at the highest dose activity change, negative = inhibition, most hits filed as inhibitors; 350,000 compounds, 0.2% hits; AID 2528, 2010;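 note: plate controls were vehicle for no effect and no enzyme for full effect; nearly all actives have a fitted effect of over 35% in size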
# APEX1 inh: qHTS Assay for Inhibitors of the Human Apurinic/apyrimidinic Endonuclease 1 (APE1); DNA repair nuclease/redox regulator APEX1 (Homo sapiens), P27695; recombinant APE1, TAMRA/BHQ-2 abasic DNA cleavage fluorescence; Potency, µM (doses to about 65.8 µM), for the others: top-dose activity change, negative = inhibition, usual class: inhibitors; 350,000 compounds, 0.35% hits;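 note: plate controls were vehicle for no effect and reference inhibitor for full effect; nearly all actives have a fitted effect of over 55% in size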
# Target sequence (P27695 whole entry, looked up): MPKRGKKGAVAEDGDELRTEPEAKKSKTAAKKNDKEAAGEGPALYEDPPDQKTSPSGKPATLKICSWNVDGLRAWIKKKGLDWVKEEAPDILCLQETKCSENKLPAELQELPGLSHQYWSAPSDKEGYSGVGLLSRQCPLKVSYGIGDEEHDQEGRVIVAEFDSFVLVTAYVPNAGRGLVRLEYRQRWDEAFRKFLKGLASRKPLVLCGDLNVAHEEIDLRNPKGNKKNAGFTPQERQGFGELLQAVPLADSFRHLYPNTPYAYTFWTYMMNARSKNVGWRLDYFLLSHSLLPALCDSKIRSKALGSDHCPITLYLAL
#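 Substrate: short duplex with […] THF abasic site, 5'-TAMRA and 3'-BHQ-2, 50 nM final. APE1 at 0.75 nM, preincubated 15 min RT with compound. Fluorescence increase from first to third read measured activity.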
# RECQ1 inh-1: qHTS Assay for Inhibitors of RecQ-Like Dna Helicase 1 (RECQ1); ATP-dependent DNA helicase Q1 (Homo sapiens), P46063; RECQ1 DNA unwinding, red fluorescence kinetic read; Potency, µM (highest dose often 57.3 µM), for the others: at the highest dose activity, negative = inhibition, usual class: inhibitors; 240,000 compounds, 0.54% hits; AID 2549, 2010;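 note: plate controls were vehicle for no effect and no enzyme for full effect; nearly all actives have a fitted effect of over 30% in size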
#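 50 nM RECQ1T1 preincubated 15 min with compound in Tris pH 8.0 buffer with MgCl2, DTT, Tween-20 and 2.5 ug/ml poly(dI-dC); started with 200 nM TAMRA/BHQ-2 forked duplex and 2 mM ATP. Unwinding read as fluorescence (525/598 nm), two reads 2 h apart.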
# L3MBTL1 block: qHTS Assay for the Inhibitors of L3MBTL1; Lethal(3)malignant brain tumor-like protein 1 (Homo sapiens), Q9Y468; AlphaScreen L3MBTL1–H3K9me1 peptide binding; Potency, µM (top dose mostly 57.1 µM), inactives show at the top dose activity, negative = inhibition, usual class: inhibitors; 230,000 compounds, 0.66% hits; AID 485360, 2010; note: nearly all actives have a fitted effect of over 60% in size
#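 Displacement of a biotinylated histone H3(1-15) peptide monomethylated at Lys9 (75 nM) from L3MBTL1 (50 nM) was measured by AlphaScreen after a 30 min room-temperature compound incubation; cefsulodin titration served as intraplate control.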
# RECQ1 inh conf: Confirmation qHTS Assay for Inhibitors of RecQ-Like Dna Helicase 1 (RECQ1) | AID 2708, 2010 | shares compounds with RECQ1 inh-1 | RECQ1 helicase DNA unwinding, fluorescence | Potency, µM (top dose mostly 229 µM), for inactives: top-dose activity change, negative = inhibition, hits mostly inhibitors | 610 compounds, 28% hits; note: nearly all actives have a fitted effect of over 45% in size
# RECQ1 ADP FP: Counterscreen for RECQ1 Inhibitors: ADP Fluorescence Polarization Displacement Assay; Potency, µM (top dose mostly 228 µM), without a hit: top-dose activity change, negative = inhibition, most hits filed as inhibitors; ADP fluorescence polarization displacement counterscreen; shares compounds with RECQ1 inh-1; 530 compounds, 27% hits; note: nearly all actives have a fitted effect of over 45% in size
# RECQ1 inh-2: Confirmation qHTS Assay for Inhibitors of RecQ-Like Dna Helicase 1 (RECQ1) - Round 2 Cherry Picks; Potency, µM (series often up to 119 µM), for inactives: at the top dose activity, negative = inhibition, hits mostly inhibitors; shares compounds with RECQ1 inh-1; 1,100 compounds, 15% hits; recombinant RECQ1 DNA unwinding, red fluorescence; note: nearly all actives have a fitted effect of over 50% in size
# Active calls of the source: *; i = inactive; ? = inconclusive; nt = not tested or not shown; [ ] = dose if it differs, or a comment. Hits are enriched below; roughly 0.78% of the tested compounds scored in any of these assays. Calls come from the whole dose curve; as a rule, active = well fitted curve in the direction sought with a large enough effect; inconclusive = small, poorly fitted or top-dose-only effect, or another doubt; inactive = no such curve, though single readings can be large; an effect the other way counts as inactive or inconclusive. Unless noted, % is set by controls: 0 for no effect and ±100 for the full control effect; potency is the fitted concentration of half-maximal effect.
SMILES,BLM helicase inh,APEX1 inh,RECQ1 inh-1,L3MBTL1 block,RECQ1 inh-2,others
Cc1c(N2C(=O)CS/C2=N\N=C\c2ccccc2O)c(=O)n(-c2ccccc2)n1C,-4%,-7%,i,-8%,nt,RECQ1 inh conf=19%;RECQ1 ADP FP=-23%
C/C(=N\Nc1nnc2c3ccccc3n(C)c2n1)c1ccc(C)o1,-5%,-7%,-40%,-4%,nt,
CCOC(=O)c1sc(-c2ccc(Br)cc2)cc1N,-14%,25%,32µM*,33%,-18%,
Nc1c(C(=O)Nc2ccc(F)cc2)sc2nc(-c3ccco3)ccc12,-14%,?,22µM*,3%,-16%,
CCOc1cccc(OCCOc2ccccc2[N+](=O)[O-])c1,-11%,-5%,?,25%,-10%,
COc1ccc(C(=O)NCCn2cc(SCc3cccc(F)c3)c3ccccc32)cc1OC,-8%,nt,nt,nt,nt,
CCc1ccc(N2C(=O)CN(Cc3sccc3C)C2=S)cc1,-12%,-1%,1.6µM*,nt,-18%,RECQ1 inh conf=-11%[114 µM];RECQ1 ADP FP=9%[91.9 µM]
O=C(NCCCN1CCN(c2ccccc2F)CC1)c1nnc(Cc2ccc(Cl)cc2Cl)o1,-7%,nt,nt,nt,nt,
Cc1nc2nc(-c3ccccc3)cc(=O)n2[nH]1,2%,0%,-1%,nt,nt,
O=C(O)CCc1ccc(-c2ccc(Br)cc2)n1CC(=O)O,-15%,-9%,32µM*,?,?,
N=C1S/C(=C\c2ccc(-c3ccccc3C(=O)O)o2)C(=O)N1c1ccc2c(c1)OCO2,-20%,?,-2%,nt,nt,RECQ1 inh conf=?;RECQ1 ADP FP=?
CN(C)C(=O)c1ccc(-c2nc(Nc3ccncc3)c3ccccc3n2)cc1,45%,7%,-3%,nt,nt,
Cc1c2c(=O)n(-c3nc4ccccc4s3)nc-2cc(O)n1Cc1ccccc1,16µM*,?,22µM*,nt,-6%,RECQ1 inh conf=45µM*;RECQ1 ADP FP=48%[91.9 µM]
CCN(CC)S(=O)(=O)c1cccc(N=NC2=C(O)CCCC2=O)c1,-5%,-2%,?,-2%,nt,
O=C(N/N=C/c1ccc(-c2ccc(S(=O)(=O)Nc3ncccn3)cc2)o1)c1cc2ccccc2cc1O,?,?,3.5µM*,nt,nt,RECQ1 inh conf=45µM*;RECQ1 ADP FP=-12%[91.9 µM]
Cc1ccc(OCc2nnc(SC(C)C(=O)O)n2Cc2ccccc2)cc1 (configuration not stated),4%,7%,-1%,56%,nt,RECQ1 inh conf=2%;RECQ1 ADP FP=6%
Cc1ccncc1C(=O)O,2%,-7%,10%,nt,nt,
COc1ccc(-c2cn3nc(N4CCCC(C(=O)Nc5ccc(C)c(C)c5)C4)sc3n2)cc1 (configuration not stated),-8%,nt,nt,nt,nt,
O=C(O)c1ccc(CSc2nnnn2-c2ccc(F)cc2)cc1,-8%,17%,nt,nt,nt,
COc1ccc(-n2c(Cc3cccn3C)nnc2SCC(=O)N2CCCC2)cc1,3%,-2%,-2%,-1%,nt,
CCN(C(=O)CSc1nc2ccccc2nc1Cc1cccc(OC)c1)c1cccc(C)c1,-8%,nt,nt,nt,nt,

# Bioassay records as filed in PubChem.
